# Measured values as given in PubChem BioAssay AID504452 (The Scripps Research Institute Molecular Screening Center, 2011).
# Activity calls are given as the source filed them. Rule as the data show it: active = activation above about 85%; inactive = the rest.
# Target: Peroxisome proliferator-activated receptor gamma (Homo sapiens) (UniProt P37231)
# Assay: partial agonism at human PPARgamma receptor – cell-based, luciferase reporter, luminescence, primary screen (AID 504452);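 also: Cos-1 cells carrying PPARgamma and a response element luciferase reporter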
# Conditions: cell-based PPARg luciferase reporter, at 5 µM, stronger effect = higher value; activation (% of full agonist control): measured here: relative to full agonist control
# Sequence of Peroxisome proliferator-activated receptor gamma (Homo sapiens) (P37231 whole entry, looked up): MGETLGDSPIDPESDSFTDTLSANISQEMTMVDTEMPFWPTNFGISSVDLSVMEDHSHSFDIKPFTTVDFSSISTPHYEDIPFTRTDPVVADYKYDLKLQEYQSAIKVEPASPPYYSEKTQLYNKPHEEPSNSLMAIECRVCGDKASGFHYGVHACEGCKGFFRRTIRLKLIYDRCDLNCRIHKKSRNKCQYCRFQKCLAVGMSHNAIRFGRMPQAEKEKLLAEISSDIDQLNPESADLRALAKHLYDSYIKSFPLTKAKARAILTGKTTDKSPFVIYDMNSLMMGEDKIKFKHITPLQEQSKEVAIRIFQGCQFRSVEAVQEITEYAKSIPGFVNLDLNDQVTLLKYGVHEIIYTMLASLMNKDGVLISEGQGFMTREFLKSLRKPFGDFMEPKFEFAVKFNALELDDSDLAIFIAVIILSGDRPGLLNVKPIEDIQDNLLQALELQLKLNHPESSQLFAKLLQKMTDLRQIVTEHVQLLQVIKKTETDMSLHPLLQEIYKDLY
Structure (SMILES),activation (% of full agonist control) [%],activation (% of partial agonist control)
Cc1nc2ncccn2c1-c1csc(Nc2cccc(C(=O)O)c2)n1,33.5,74.2% (inactive)
O=c1[nH]c2cc3c(cc2cc1CN(CCN1CCOCC1)C(=S)NCC1CCCO1)OCO3 (stereo not drawn),26.6,59% (inactive)
C[C@H](NC(=O)c1nc[nH]c1C(=O)N1CCc2ccccc2C1)C(=O)OCc1ccccc1,29.5,65.3% (inactive)
CCN(CC)S(=O)(=O)c1ccc(N2CCOCC2)c(NC(=O)C(C)Oc2ccc(F)cc2)c1 (stereo not drawn),29.3,64.8% (inactive)
COc1cccc(NC(=O)c2ccc3c(c2)N(CC(=O)N2CCOCC2)C(=O)C(C)(C)O3)c1,32.5,71.9% (inactive)
CCOc1cccc(/C(O)=C2/C(=O)C(=O)N(Cc3ccco3)C2c2ccncc2)c1 (stereo not drawn),41.1,91% (active)
Cc1cc(C)c2nc(N3C(=O)C(O)=C(C(=O)c4ccco4)C3c3ccc(O)cc3)sc2c1 (stereo not drawn),40.2,89.1% (active)
COc1cc(/C=C(\NC(=O)c2ccccc2)C(=O)NC(C(=O)O)c2ccccc2)cc(OC)c1OC (stereo not drawn),39.8,88% (active)
O=C(NCc1ccccc1F)C(=O)NCC1CCCN1S(=O)(=O)c1ccccc1 (stereo not drawn),16.1,35.6% (inactive)
Cc1cccc(NC(=O)CN2C(=O)/C(=C3\SC(=S)N(CC4CCCO4)C3=O)c3ccccc32)c1 (stereo not drawn),43.3,95.8% (active)
Cc1ccccc1NC(=O)CC1C(=O)Nc2ccccc2N1CC(=O)N(C)C1CCS(=O)(=O)C1 (stereo not drawn),47,104% (active)
Cc1cc(N2C(=O)C(O)=C(C(=O)c3cccs3)C2c2cccc(Br)c2)no1 (stereo not drawn),45.7,101% (active)
Cc1cc(C)c2nc(N3C(=O)C(O)=C(C(=O)c4ccco4)C3c3ccco3)sc2c1 (stereo not drawn),32.9,72.7% (inactive)
CN1C(=O)COc2ccc(C(=O)c3oc4ccccc4c3-c3cnc4c(c3)COc3ccccc3-4)cc21,8.28,18.3% (inactive)
O=C1CC(N2CCN(Cc3ccc4c(c3)OCO4)CC2)C(=O)N1Cc1ccc(N2CCCC2=O)cc1 (stereo not drawn),41.4,91.6% (active)
Cn1nc(-c2ccccc2)c(CO)c1Oc1cccc(C(F)(F)F)c1,30.3,67% (inactive)
COc1ccc(S(=O)(=O)N2CCCCC2)cc1NC(=O)C1CSC2(C)CCC(=O)N12 (stereo not drawn),40.2,89% (active)
O=C(CSc1nnc(Cc2cc(=O)[nH]c(=O)[nH]2)n1-c1ccc(Cl)cc1)N1CCc2ccccc21,46.6,103% (active)
O=C(CN1C(=O)/C(=C/c2ccccc2F)Sc2ccccc21)NCC1CCCO1 (stereo not drawn),35,77.5% (inactive)
CC(=O)N1N=C(c2ccccc2)CC1c1cn(Cc2ccccc2)c2ccccc12 (stereo not drawn),44.7,99% (active)
COc1ccc2nc(N3C(=O)C(O)=C(C(=O)c4ccco4)C3c3ccc(C)o3)sc2c1 (stereo not drawn),41.1,91.1% (active)
O=C1C(=O)N(Cc2ccccc2)C(c2cccc(O)c2)/C1=C(\O)c1ccc2c(c1)OCCO2 (stereo not drawn),25.6,56.7% (inactive)
S=C(NCCc1ccccc1)N1CCn2cccc2C1c1ccncc1 (stereo not drawn),44.2,97.9% (active)
COc1ccccc1N1C(=O)C2C(c3ccccc3F)NN(C(=O)c3ccc(C)cc3)C2C1=O (stereo not drawn),26.8,59.4% (inactive)
Cc1ccc(C(=O)N2NC(c3ccccc3F)C3C(=O)N(c4cccc(C)c4)C(=O)C32)cc1 (stereo not drawn),33.4,73.8% (inactive)

Structure (SMILES),activation (% of full agonist control) [%],activation (% of partial agonist control)
COC(=O)C1=CN(Cc2ccc(F)cc2)C=C(C(=O)OC)C1c1ccc(O)c(OC)c1,26.8,59.4% (inactive)
Cc1c(CNCCC2=CCCCC2)c(C(=O)O)c(C)n1Cc1ccccc1,10,22.2% (inactive)
Cc1ccc(OCC(=O)Nc2ccc(N3CCN(C(=O)c4ccco4)CC3)cc2)cc1,31.4,69.5% (inactive)
Cc1ccc2nc(N3C(=O)C(O)=C(C(=O)c4ccco4)C3c3ccc(O)cc3)sc2c1 (stereo not drawn),40.9,90.5% (active)
CCOc1ccc(C2c3[nH]c4ccccc4c3CCN2Cc2cccn2-c2ncccn2)cc1 (stereo not drawn),39.5,87.5% (active)
Cc1nc2c(sc(=S)n2Cc2ccco2)c(=O)n1CC(=O)Nc1cc(F)ccc1F,32.4,71.8% (inactive)
CC(Oc1ccc(F)cc1)C(=O)Nc1cc(S(=O)(=O)N2CCCCC2)ccc1N1CCOCC1 (stereo not drawn),31.1,68.8% (inactive)
CC(Oc1ccc(F)cc1)C(=O)Nc1ccc(N2CCOCC2)cc1N1CCOCC1 (stereo not drawn),31.2,69.2% (inactive)
Nc1ccccc1SC1CC(=O)N(c2ccc3c(c2)OCO3)C1=O (stereo not drawn),34.5,76.4% (inactive)
COc1ccc2c(c1)c(CCN1C(=O)c3ccccc3C1=O)cn2C(=O)c1ccco1,27.3,60.4% (inactive)
O=C(Nc1c(C(=O)Nc2ccc3c(c2)OCCO3)cnn1-c1ccccc1Cl)c1ccco1,47.5,105% (active)
CN(C)c1ccc(C(CNS(=O)(=O)c2cccc([N+](=O)[O-])c2)N2CCOCC2)cc1 (stereo not drawn),31.9,70.6% (inactive)
COc1ccc2c(c1)c(=O)c(C(=O)c1ccc(F)cc1)cn2CC(=O)Nc1ccc(F)cc1,48.8,108% (active)
CCOC(=O)/C=c1\s/c(=C\c2ccc3cc(OC)ccc3c2)c(=O)n1CC(=O)NCC1CCCO1 (stereo not drawn),28.6,63.3% (inactive)
COC(=O)C1=CN(Cc2ccc(C)cc2)C=C(C(=O)OC)C1c1ccc(F)c(F)c1,36.2,80.2% (inactive)
Cc1ccc2cc(CN(Cc3ccccc3)Cc3nnnn3C3CCCC3)c(=O)[nH]c2c1,39.2,86.8% (active)
O=C(O)CCC(=O)N1CCc2cc(S(=O)(=O)NCCc3ccc(Cl)cc3)ccc21,35.9,79.6% (inactive)
COc1ccc(CCn2c(C)cc(C(=O)CN3C(=O)C(=O)N(C4CCCC4)C3=O)c2C)cc1OC,27.1,60% (inactive)
O=C(Cc1cccs1)N1CCCC(c2nc3c(nnn3Cc3ccc(F)cc3)c(=O)[nH]2)C1 (stereo not drawn),32.7,72.5% (inactive)
COc1ccc(N2CCN(C(=O)CNC(=O)Cn3c(C)cc4ccccc4c3=O)CC2)cc1,33.3,73.7% (inactive)
O=C(CC1C(=O)Nc2ccccc2N1CC(=O)N1CCCC1)Nc1ccc(Br)cc1 (stereo not drawn),37,81.9% (inactive)
O=C(c1cccc(N2C(=O)C3C4C=CC(C4)C3C2=O)c1)N1CCN(c2ccccc2Cl)CC1 (stereo not drawn),41.1,91% (active)
COc1ccccc1N1C(=O)C2C(C(=O)c3ccccc3)=NN(c3ccc(C)cc3)C2C1=O (stereo not drawn),47.8,106% (active)
COc1cccc(CN2CCN(Cc3ccc4c(NC(C)=O)cccc4n3)CC2CCO)c1 (stereo not drawn),36.5,80.7% (inactive)
